Screening results (PubChem BioAssay)
Sampled rows, rich in hits. Any-hit rate of the full collection: about 2.1%.
ROS inducer = inducers of reactive oxygen species in cancer cells | 46,000 tested, 2% active | U2OS ROS induction, H2DCF-DA fluorescence | ROS induction (% of piperlongumine), % at 10 µM; in the data active means ROS induction above about 79%, passing the limit was not always enough; inconclusive means no clear call, values can overlap the other calls;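 further: 0% = DMSO vehicle median and 100% = reference compound median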
YB-1 expr inh = YB-1 expression inhibition; U2OS, qRT-PCR YB-1 vs CDIP delta delta Cp, 16 h; active compounds read high; zero = DMSO, each unit about twofold; 30,000 tested, 0.37% active; delta delta Cp (YB-1 minus CDIP) (no concentration beside the values);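 active means delta delta Cp rounded down to an integer at or above 3, about 3 SD of DMSO wells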;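 further: higher means less YB-1 transcript or more CDIP transcript relative to DMSO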
* = called active by the depositor; ? = inconclusive; nt = no result shown.

SMILES	ROS inducer	YB-1 expr inh
COc1ccc(CN(C)C[C@H]2OCCCC[C@@H](C)Oc3ccc(NC(=O)Nc4ccc(OC)cc4)cc3C(=O)N([C@H](C)CO)C[C@@H]2C)cc1	122*	0.53
CN(Cc1ccccc1)c1sc(S(C)(=O)=O)nc1S(=O)(=O)c1ccc(Cl)cc1	-2	nt
C[C@H]1CN([C@@H](C)CO)C(=O)c2cccc(NC(=O)c3ccc(-c4nccs4)cc3)c2O[C@H]1CN(C)Cc1ccc(C(=O)Nc2ccccc2N)cc1	28	-0.39
CC1CCCCN1C(=O)c1cc(-c2ccc(F)cc2)no1 (stereo unspecified)	-8	nt
Cc1cccc(-n2ncc3c(Nc4ccc(-c5ccccc5)cc4)ncnc32)c1	4	nt
Cc1ccc(S(=O)(=O)Nc2ccc3c(c2)CC(=O)N([C@@H](C)CO)C[C@@H](C)[C@@H](CN(C)S(=O)(=O)c2cccs2)O3)cc1	0	0.11
Cc1ccc(S(=O)(=O)Nc2ccc3c(c2)CC(=O)N([C@H](C)CO)C[C@H](C)[C@H](CN(C)S(=O)(=O)c2cccs2)O3)cc1	96*	0.72
COc1ccc2cc(C(C)c3nc4ccccc4n3C)ccc2c1 (stereo unspecified)	-10	nt
Cc1noc(C)c1NC(=O)Nc1ccc2c(c1)C(=O)N([C@H](C)CO)C[C@H](C)[C@H](CN(C)Cc1ccc3c(c1)OCO3)OCCCC[C@@H](C)O2	-1	0.078
COc1ccc(S(=O)(=O)N(C)CC(=O)Nc2ccccc2Br)cc1Cl	112*	nt
O=C(c1cnn2c(C(F)(F)F)cc(-c3ccccc3)nc12)N1CCCC1	6	nt
COc1cccc(S(=O)(=O)N(C)C[C@@H]2Oc3ncc(-c4cccc(F)c4)cc3C(=O)N([C@H](C)CO)C[C@@H]2C)c1	6	0.22
COc1ccc(C#Cc2cnc3c(c2)C(=O)N([C@H](C)CO)C[C@H](C)[C@H](CN(C)C(=O)Nc2cccc4ccccc24)O3)cc1OC	148*	0.097
COc1cc(Cl)c(C)cc1NC(=O)CN(C)S(=O)(=O)c1ccc(Br)cc1	7	nt
CC(=O)Oc1ccc(-c2coc3cc(OC(C)=O)cc(OC(C)=O)c3c2=O)cc1	26	0.38
S=C1NCN(C2CCCCC2)CN1	-2	0.44
C[C@H](CO)N1C[C@H](C)[C@H](CN(C)Cc2ccc3c(c2)OCO3)Oc2ccc(NS(=O)(=O)c3ccc(F)cc3)cc2CC1=O	11	0.28
CCCNC(=O)c1[nH]c2cc(OC)ccc2c1Sc1ccccc1	-6	nt
COc1ccc(NC(=O)N(C)C[C@@H]2Oc3ncc(C#Cc4ccc(OC)c(OC)c4)cc3C(=O)N([C@H](C)CO)C[C@@H]2C)cc1	104*	0.23
N#Cc1c(C(F)(F)F)cc(-c2cccs2)nc1SCC(=O)c1ccccc1	747*	nt
COCCOC(=O)N1C(=O)[C@@]2(c3ccccc31)[C@H](c1ccc(OCCO)cc1)N1[C@H](c3ccccc3)[C@H](c3ccccc3)OC(=O)[C@H]1[C@@H]2C(=O)NC[C@H](O)c1ccccc1	189*	-0.51
C[C@@H]1CN([C@H](C)CO)C(=O)c2cccc(NC(=O)Nc3cccc4ccccc34)c2O[C@H]1CN(C)S(=O)(=O)c1ccccc1	1	-0.098
COC(=O)c1cc2sc(Cl)cc2[nH]1	1	nt
C=CCNC(=O)[C@H]1[C@@H]2C(=O)O[C@@H](c3ccccc3)[C@@H](c3ccccc3)N2[C@@H](c2ccccc2OCCO)[C@]12C(=O)Nc1ccc(C#CCCO)cc12	72	0.12
C[C@@H]1CN([C@@H](C)CO)C(=O)Cc2cc(NC(=O)Cc3ccccc3)ccc2O[C@@H]1CN(C)CC1CCCCC1	4	0.021
SMILES	ROS inducer	YB-1 expr inh
C=CC[C@@]12N=C(c3ccc(OCCCO)cc3)O[C@@H]1c1ccccc1CN(Cc1ccccc1)C2=O	45	-0.44
C[C@H]1CN([C@@H](C)CO)C(=O)Cc2cc(NS(=O)(=O)c3ccc(Cl)cc3)ccc2O[C@@H]1CN(C)S(=O)(=O)c1ccc(Cl)cc1	84*	0.23
O=C(Cn1nc(-c2ccccc2)ccc1=O)NCCCN1CCCC1	-9	nt
CCOC(=O)c1oc2ccc3c(c2c1C)C(=O)CC(C)(C)O3	4	nt
C[C@H](CO)N1C[C@H](C)[C@H](CN(C)C(=O)Nc2ccccc2)Oc2ncc(C#Cc3ccc(F)cc3)cc2C1=O	132*	-0.51
Cc1ccc(S(=O)(=O)Nc2ccc3c(c2)C(=O)N([C@H](C)CO)C[C@H](C)[C@@H](CN(C)C(=O)Nc2ccc(C(F)(F)F)cc2)OCCCC[C@@H](C)O3)cc1	40	0.3
COc1ccc2c(c1)c(C(=O)ON1C(=O)CCC1=O)c(C)n2C1CC1	-2	3.8*
CCOC(=O)c1ccc(NC(=O)O[C@H]2[C@H](OC(=O)Nc3ccccc3)[C@@H](OC(=O)Nc3ccccc3)[C@@H](OC)O[C@@H]2CO)cc1	88*	-0.35
CCCc1c(C#N)c(N)nc(SCCCN2CCN(c3cccc(Cl)c3)CC2)c1C#N	126*	nt
COc1ccc(NC(=O)CC(=O)c2ccccc2)cc1	-12	nt
COc1cc(OC)c2c(=O)c(O)c(-c3ccc(OC)c(OC)c3)oc2c1	83*	-0.19
COC(=O)C1=CN(C(C(=O)OC)c2ccccc2)C=C(C(=O)OC)C1c1ccc(F)cc1 (stereo unspecified)	35	nt
CC/C=C\CC1C(=O)C=C/C1=C/CCCCCCC(=O)O (stereo unspecified)	15	1.2
CCOC(=O)c1oc2cc(O)c(CC)cc2c(=O)c1-c1ccc2c(c1)OCCO2	36	nt
Cc1ccc(C(=O)CSc2nc(C)nc3sc4c(c23)CCCC4)cc1	5	nt
COc1ccccc1NC(=O)C12CC3CC(CC(C3)C1)C2	1	nt
Cc1noc(C)c1NC(=O)Nc1ccc2c(c1)CC(=O)N([C@@H](C)CO)C[C@H](C)[C@H](CN(C)Cc1ccc3c(c1)OCO3)O2	124*	0.35
Cc1noc(C)c1NC(=O)Nc1ccc2c(c1)CC(=O)N([C@H](C)CO)C[C@@H](C)[C@@H](CN(C)S(=O)(=O)c1cccs1)O2	106*	-0.24
O=C(COc1ccccc1)NCC(=O)Nc1nc(CC23CC4CC(CC(C4)C2)C3)cs1	25	nt
C[C@@H]1CCCCO[C@H](CN(C)S(C)(=O)=O)[C@@H](C)CN([C@H](C)CO)C(=O)c2cc(NC(=O)Cc3ccccc3)ccc2O1	5	0.014
C=CCN1C(=O)[C@]2(O[C@H](CCn3cc(CCO)nn3)[C@@H]([Si](C)(C)c3ccc(OC)cc3)[C@@H]2C)c2ccccc21	35	0.49
COC(=O)C(C)Sc1nnc2c3ccccc3n(Cc3ccccc3)c2n1 (stereo unspecified)	146*	nt
N=c1c(S(=O)(=O)c2ccccc2)cc2c(=O)n3ccccc3nc2n1C1CCCC1	83*	nt
COc1ccc([Si](C)(C)[C@H]2[C@H](CCn3cc(CCO)nn3)O[C@@]3(C(=O)N(Cc4cccc(N5CCOC5=O)c4)c4ccccc43)[C@@H]2C)cc1	107*	0.4
CC(C)NC(=O)Nc1ccc2c(c1)CC(=O)N([C@@H](C)CO)C[C@H](C)[C@H](CN(C)Cc1ccncc1)O2	11	0.11
SMILES	ROS inducer	YB-1 expr inh
Cc1ccccc1-c1nsc(SCC(=O)NC2CCCCC2)n1	-9	nt
CCN1CCCC1CNC(=O)c1ccc(-n2c(-c3ccccc3)cc3c2CCCC3)cc1 (stereo unspecified)	-5	nt
Cc1ccc(S(=O)(=O)N(C)C[C@@H]2Oc3ccc(NS(=O)(=O)c4ccc(Cl)cc4)cc3CC(=O)N([C@@H](C)CO)C[C@@H]2C)cc1	14	0.12
CCOC(=O)CCCn1c(=O)c2cccn2c2ccccc21	1	nt
COc1cccc(-c2cnc3c(c2)C(=O)N([C@H](C)CO)C[C@H](C)[C@H](CN(C)C(=O)Nc2cccc4ccccc24)O3)c1	93*	0.4
O=C(O)c1cc(Sc2ccccc2)nc2ccccc12	8	nt
